Reference: PubChem BioAssay (NCI)
Where “and” joins values, the source holds several entries; their conditions need not be identical. Identical values can stand only once. This is part of a sample that, as a whole, favours compounds with a hit. Of some 79,000 tested, about 15% had one in any assay. Calls of active or inactive are those of the source. No stated cut-off is given here; in the data, active means growth inhibition above about 70%; inactive means the rest.

assay: NCI Yeast Anticancer Drug Screen. Data for the mlh1 rad18 strain (AID 175); details: S. cerevisiae mlh1 rad18 strain growth inhibition, hits give high values; at 50.0 µM unless noted
Outline: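 Yeast w/ defined DNA-repair lesions; compound exposure; growth vs vehicle controls → % inhibition.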

SMILES | growth inhibition
CCCCCCCCCCCCCCCCCCOC(=O)CC(C)=O | 3.95% (inactive)
Clc1nc(-c2ccccc2)ns1 | -10.4% (inactive)
O=S(=O)(Cl)c1ccc(Cl)cc1 | -7.25% (inactive)
COC(=O)c1nnn(-c2ccc(Cl)cc2C)c1C(=O)c1ccc(OC)cc1 | -20.2% (inactive)
C#CC1(O)C2CCc3cc(OC)ccc3C2CCC1(C)C(=O)OC (stereo not given) | -11.6% (inactive)
CCCCCCC(=O)C/C(CCC(=O)N(Cc1ccccc1)Cc1ccccc1)=N\Nc1ccc([N+](=O)[O-])cc1[N+](=O)[O-] | -20.5% (inactive)
CC1CCC(c2ccccc2)(c2ccccc2)C1=O (stereo not given) | -2.25% (inactive)
OCC1OC(O)C(O)C(O)C1O (stereo not given) | 3.1% (inactive) and 14.4% (inactive)
CC(=O)NC(C)c1ccccc1 (stereo not given) | 3.3% (inactive)
CCCOC(=O)C1C(c2ccc(OC)cc2)NC(c2ccc(OC)cc2)C(C(=O)OCCC)S1(=O)=O (stereo not given) | -14.3% (inactive)
CCOC(=O)COc1cc2c(cc1C(CC)c1ccc(OC)cc1)OCO2 (stereo not given) | -9.5% (inactive)
CC12C(=O)C(C(c3ccccc3)=C1c1ccccc1)C1C(=O)OC(=O)C12 (stereo not given) | -6.65% (inactive)
C=C1CC2C=CC1C2 (stereo not given) | 2.85% (inactive)
COc1ccc(C2S/C(=C\c3ccc(OC)cc3OC)C(=O)N2NC(=O)Cc2ccccc2)cc1 (stereo not given) | 5.05% (inactive)
C/C(=N\NS(=O)(=O)c1ccc(C)cc1)c1cccs1 | 12.6% (inactive)
COc1ccc2[nH]c3cc4c(=O)c5cc(OC)ccc5[nH]c4cc3c(=O)c2c1 | -37.6% (inactive)
O=C(O)c1ccc(NCO)cc1 | 7.85% (inactive)
Clc1ccc(N=Nc2nc3ccccc3nc2N=Nc2ccc(Cl)cc2Cl)c(Cl)c1 | 0.55% (inactive)
CN(C)CCCC(=O)O | -0.35% (inactive)
O=Cc1ccc(OC(=O)Nc2ccc([N+](=O)[O-])cc2)cc1 | 47.4% (inactive)

SMILES | growth inhibition
CC(C)OC(=O)/C=C/CCCC1CCCCC1 | -15.2% (inactive)
O=CNc1cccnc1C1OCCO1 | 7.65% (inactive)
COC1OC(CI)C(O)C(O)C1O (stereo not given) | -16.7% (inactive)
C/C(=N\NS(=O)(=O)c1c(C)cc(C)cc1C)c1ccc[n+]([O-])n1 | -6.7% (inactive)
COc1ccc(C=NCC(OC)OC)cc1OCc1ccccc1 | 12.4% (inactive)
COCCOC(=O)COc1ccccc1 | -1.15% (inactive)
c1ccc(C2=NN(c3ccccc3)CC2)cc1 | 2.05% (inactive)
COc1cccc(N(CN2CC=CC2=O)C(C)=O)c1 | -44.3% (inactive)
CCN(CC)CCC(=O)c1ccc(Cl)cc1 | 17.4% (inactive)
CC1=NN(c2ccc(S(=O)(=O)O)cc2)C(=O)C1N=Nc1ccc(-c2ccc(N=Nc3ccc(O)c(C(=O)O)c3)c(C)c2)cc1C (stereo not given) | 30.7% (inactive)
c1ccc(CNCCNCc2ccccc2)cc1 | -5.35% (inactive) and 46% (inactive)
Cc1ccc(CC2CC(=O)NC2=O)cc1 (stereo not given) | -3.8% (inactive)
CC(CN(C)C)C(=O)/C=C/c1ccc(Cl)cc1 (stereo not given) | 18.4% (inactive)
O=C1NC(=O)c2c(O)cccc21 | 27.9% (inactive)
CCN(CC)CCN(C(=O)C(C)(C)C)c1ccccc1N | -4% (inactive)
CC1=C(CCC(=O)O)c2cc3nc(cc4[nH]c(cc5[nH]c(cc1n2)c(C)c5C1CC1C(=O)O)c(C)c4C1CC1C(=O)O)C(C)=C3CCC(=O)O (stereo not given) | 25.1% (inactive)
C/C(CCC(CC(=O)O)C(C)C)=N\NC(N)=O (stereo not given) | 4.65% (inactive)
CCC(C(=O)O)C(=O)O.[NH2-].[NH2-].[Pt+2] | 2.4% (inactive)
CC1C2=C(CC(C)(C)CC2=O)NC2=C1C(=O)CC(C)(C)C2 | -3.4% (inactive)
Cc1n[nH]c(=O)n1/N=C/c1ccncc1 | 7% (inactive)
